Measurements published in the supplement of paper PMC10849652.
Targets with a hit are over-represented here; the source holds about 7,900 in all. About 0.6% of all pairs of compound and target were hits. Unmarked numbers belong to inactive results.

Assays:
Assay in all cases: log2 fold change, soluble protein after heating vs DMSO (PISA); higher = thermal stabilisation; K562 cells, 10 uM, 30 min; active = over 0.2 and 3.5 SD of the protein, either way, in both replicates (recomputed)
IRAK-1-4 Inhibitor I = compound: C1COCCN1CCN2C3=CC=CC=C3N=C2NC(=O)C4=CC(=CC=C4)[N+](=O)[O-] [IRAK-1-4 Inhibitor I]
Method in brief: (§1)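 K562 cells at 2×10^6 cells/mL were treated with 10 μM compound for 30 min. Aliquots were heated for 3 min across 48°C-58°C, pooled, and extracted in PBS with 0.5% NP-40 at 4°C; soluble protein was the supernatant after 21,000xg for 90 min. Soluble protein was quantified by TMTpro 16plex LC-MS/MS with channel sums equalised, and reported as log2 fold change in thermal stability against DMSO controls, with values from duplicates.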

ibrutinib = compound: C=CC(=O)N1CCC[C@@H](n2nc(-c3ccc(Oc4ccccc4)cc3)c3c(N)ncnc32)C1 [ibrutinib]
Method in brief: as §1

[1] = compound: CC(=O)c1cnc2ccc(-c3cc(Cl)c(O)c(Cl)c3)nc2c1N[C@H]1CC[C@H](CN(C)C)CC1
Method in brief: as §1

ralimetinib = compound: CC(C)(C)Cn1c(N)nc2ccc(-c3[nH]c(C(C)(C)C)nc3-c3ccc(F)cc3)nc21 [ralimetinib]
Method in brief: as §1

[2] = compound: CC(C)(O)CC(=O)NCCn1ccc2ncnc(Nc3ccc(Oc4cccc(C(F)(F)F)c4)c(Cl)c3)c21
Method in brief: as §1

[3] = compound: CC(C)C1=C2N=C(C=C(N2N=C1)NCC3=CC=CC=C3)NCCCCCCN
Method in brief: as §1

[4] = compound: CC(C)C[C@@H](C=O)NC(=O)[C@H](CC(C)C)NC(=O)[C@H](CC(C)C)NC(=O)OCc1ccccc1
Method in brief: as §1

pinometostat = compound: CC(C)N(C[C@H]1O[C@@H](n2cnc3c(N)ncnc32)[C@H](O)[C@@H]1O)[C@H]1C[C@@H](CCc2nc3cc(C(C)(C)C)ccc3[nH]2)C1 [pinometostat]
Method in brief: as §1

[5] = compound: CC1=C(C(CC(=O)N1)C2=CC=C(C=C2)C(F)(F)F)C(=O)NC3=C(C=C4C(=C3)C=NN4)F
Method in brief: as §1

[6] = compound: CC1=C(C2=C(C=C1)C(=O)C3=CC=CC=C3N2CCCN)C
Method in brief: as §1

[7] = compound: CC1=C(C=C(C=C1)NC(=O)C2=CC(=CC=C2)C(C)(C)C#N)NC3=CC4=C(C=C3)N=CN(C4=O)C
Method in brief: as §1

[8] = compound: CC1=C(C=C(C=C1)NC(=O)C2=CC(=CC=C2)N(C)C)NC(=O)C3=CC=C(C=C3)O
Method in brief: as §1

[9] = compound: CC1=CC=C(C=C1)SC2=C3C=C(SC3=CN=C2)C(=O)N
Method in brief: as §1

[10] = compound: CC1=NC(=CC=C1)C2=C(N=C(N2)C(C)(C)C)C3=CC4=NC=CN=C4C=C3
Method in brief: as §1

Nexturastat A = compound: CCCCN(Cc1ccc(C(=O)NO)cc1)C(=O)Nc1ccccc1 [Nexturastat A]
Method in brief: as §1

vemurafenib = compound: CCCS(=O)(=O)Nc1ccc(F)c(C(=O)c2c[nH]c3ncc(-c4ccc(Cl)cc4)cc23)c1F [vemurafenib]
Method in brief: as §1

[11] = compound: CCCS(=O)(=O)Nc1ccc(F)c(C(=O)c2c[nH]c3ncc(Cl)cc23)c1F
Method in brief: as §1

[12] = compound: CCCc1cc(C)[nH]c(=O)c1CNC(=O)c1cc(-c2ccnc(N3CCN(C)CC3)c2)cc2c1cnn2C(C)C
Method in brief: as §1

givinostat = compound: CCN(CC)Cc1ccc2cc(COC(=O)Nc3ccc(C(=O)NO)cc3)ccc2c1 [givinostat]
Method in brief: as §1

barasertib = compound: CCN(CCCOc1ccc2c(Nc3cc(CC(=O)Nc4cccc(F)c4)[nH]n3)ncnc2c1)CCOP(=O)(O)O [barasertib]
Method in brief: as §1

Sequence of UniProt Q4ZG55 (Q4ZG55 whole entry, looked up): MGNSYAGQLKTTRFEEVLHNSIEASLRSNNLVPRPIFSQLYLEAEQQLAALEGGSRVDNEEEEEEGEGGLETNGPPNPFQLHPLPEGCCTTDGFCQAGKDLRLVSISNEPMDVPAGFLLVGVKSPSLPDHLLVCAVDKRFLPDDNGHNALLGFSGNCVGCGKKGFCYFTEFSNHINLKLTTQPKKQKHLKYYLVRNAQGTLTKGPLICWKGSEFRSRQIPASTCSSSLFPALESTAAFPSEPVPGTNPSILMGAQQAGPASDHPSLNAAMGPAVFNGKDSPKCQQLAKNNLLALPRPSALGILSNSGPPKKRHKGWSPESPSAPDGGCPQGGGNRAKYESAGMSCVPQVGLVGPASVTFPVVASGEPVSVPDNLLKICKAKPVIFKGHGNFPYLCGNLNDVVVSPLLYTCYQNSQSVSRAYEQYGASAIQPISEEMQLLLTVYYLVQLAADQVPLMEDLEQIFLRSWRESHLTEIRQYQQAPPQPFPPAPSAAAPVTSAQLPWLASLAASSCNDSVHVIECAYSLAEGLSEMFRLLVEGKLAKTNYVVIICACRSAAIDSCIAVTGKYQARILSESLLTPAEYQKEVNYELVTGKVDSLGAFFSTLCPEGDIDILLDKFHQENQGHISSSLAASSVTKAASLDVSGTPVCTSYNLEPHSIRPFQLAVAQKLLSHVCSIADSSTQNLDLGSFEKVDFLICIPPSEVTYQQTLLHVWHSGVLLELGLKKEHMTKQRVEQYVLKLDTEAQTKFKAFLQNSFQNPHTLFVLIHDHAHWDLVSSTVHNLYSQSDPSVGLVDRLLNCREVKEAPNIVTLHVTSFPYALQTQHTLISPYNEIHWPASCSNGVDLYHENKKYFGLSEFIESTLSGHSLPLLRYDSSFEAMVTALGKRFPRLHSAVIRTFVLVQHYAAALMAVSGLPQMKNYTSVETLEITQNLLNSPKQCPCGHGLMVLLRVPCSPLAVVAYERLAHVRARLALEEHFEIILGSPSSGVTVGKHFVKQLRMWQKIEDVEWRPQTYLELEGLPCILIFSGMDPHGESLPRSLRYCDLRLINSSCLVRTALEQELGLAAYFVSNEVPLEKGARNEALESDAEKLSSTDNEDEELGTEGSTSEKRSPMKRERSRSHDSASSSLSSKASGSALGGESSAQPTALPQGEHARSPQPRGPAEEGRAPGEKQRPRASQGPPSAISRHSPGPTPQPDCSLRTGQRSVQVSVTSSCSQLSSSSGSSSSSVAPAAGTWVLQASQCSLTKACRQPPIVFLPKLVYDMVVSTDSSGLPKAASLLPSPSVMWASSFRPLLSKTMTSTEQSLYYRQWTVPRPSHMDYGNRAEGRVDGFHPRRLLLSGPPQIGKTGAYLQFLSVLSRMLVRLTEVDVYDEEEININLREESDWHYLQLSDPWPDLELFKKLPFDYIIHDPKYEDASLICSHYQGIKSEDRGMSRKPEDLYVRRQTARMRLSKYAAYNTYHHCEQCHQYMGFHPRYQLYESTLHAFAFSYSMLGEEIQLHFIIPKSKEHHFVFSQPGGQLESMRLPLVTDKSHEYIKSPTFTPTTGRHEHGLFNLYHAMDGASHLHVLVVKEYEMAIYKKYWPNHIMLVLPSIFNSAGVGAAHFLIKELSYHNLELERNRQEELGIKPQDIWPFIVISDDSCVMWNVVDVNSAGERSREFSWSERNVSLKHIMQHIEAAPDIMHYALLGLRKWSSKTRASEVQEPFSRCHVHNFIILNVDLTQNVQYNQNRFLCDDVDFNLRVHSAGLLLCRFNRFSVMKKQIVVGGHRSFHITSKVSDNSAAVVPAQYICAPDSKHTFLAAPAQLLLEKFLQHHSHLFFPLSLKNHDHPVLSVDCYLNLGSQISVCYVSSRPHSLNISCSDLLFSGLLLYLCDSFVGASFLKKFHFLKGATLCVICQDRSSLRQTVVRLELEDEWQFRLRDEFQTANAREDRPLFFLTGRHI
Sequence of UniProt Q7Z4Q2 (Q7Z4Q2 whole entry, looked up): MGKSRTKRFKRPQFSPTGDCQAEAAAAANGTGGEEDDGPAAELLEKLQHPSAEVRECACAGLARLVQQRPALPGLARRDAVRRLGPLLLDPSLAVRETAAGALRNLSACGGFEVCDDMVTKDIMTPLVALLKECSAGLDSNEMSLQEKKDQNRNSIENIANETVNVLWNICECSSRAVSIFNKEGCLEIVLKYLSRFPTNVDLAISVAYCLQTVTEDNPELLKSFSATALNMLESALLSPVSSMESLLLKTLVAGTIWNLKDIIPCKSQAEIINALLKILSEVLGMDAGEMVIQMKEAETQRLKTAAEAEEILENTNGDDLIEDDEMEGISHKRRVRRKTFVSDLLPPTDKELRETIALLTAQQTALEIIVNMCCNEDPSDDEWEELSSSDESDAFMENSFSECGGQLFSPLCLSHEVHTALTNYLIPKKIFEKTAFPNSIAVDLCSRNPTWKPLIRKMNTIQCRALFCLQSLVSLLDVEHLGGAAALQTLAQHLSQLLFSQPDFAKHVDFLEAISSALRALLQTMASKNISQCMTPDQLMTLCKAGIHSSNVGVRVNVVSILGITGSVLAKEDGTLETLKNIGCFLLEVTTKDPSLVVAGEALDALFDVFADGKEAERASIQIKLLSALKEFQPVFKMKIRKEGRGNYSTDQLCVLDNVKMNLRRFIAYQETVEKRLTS
Sequence of UniProt Q14687 (Q14687 whole entry, looked up): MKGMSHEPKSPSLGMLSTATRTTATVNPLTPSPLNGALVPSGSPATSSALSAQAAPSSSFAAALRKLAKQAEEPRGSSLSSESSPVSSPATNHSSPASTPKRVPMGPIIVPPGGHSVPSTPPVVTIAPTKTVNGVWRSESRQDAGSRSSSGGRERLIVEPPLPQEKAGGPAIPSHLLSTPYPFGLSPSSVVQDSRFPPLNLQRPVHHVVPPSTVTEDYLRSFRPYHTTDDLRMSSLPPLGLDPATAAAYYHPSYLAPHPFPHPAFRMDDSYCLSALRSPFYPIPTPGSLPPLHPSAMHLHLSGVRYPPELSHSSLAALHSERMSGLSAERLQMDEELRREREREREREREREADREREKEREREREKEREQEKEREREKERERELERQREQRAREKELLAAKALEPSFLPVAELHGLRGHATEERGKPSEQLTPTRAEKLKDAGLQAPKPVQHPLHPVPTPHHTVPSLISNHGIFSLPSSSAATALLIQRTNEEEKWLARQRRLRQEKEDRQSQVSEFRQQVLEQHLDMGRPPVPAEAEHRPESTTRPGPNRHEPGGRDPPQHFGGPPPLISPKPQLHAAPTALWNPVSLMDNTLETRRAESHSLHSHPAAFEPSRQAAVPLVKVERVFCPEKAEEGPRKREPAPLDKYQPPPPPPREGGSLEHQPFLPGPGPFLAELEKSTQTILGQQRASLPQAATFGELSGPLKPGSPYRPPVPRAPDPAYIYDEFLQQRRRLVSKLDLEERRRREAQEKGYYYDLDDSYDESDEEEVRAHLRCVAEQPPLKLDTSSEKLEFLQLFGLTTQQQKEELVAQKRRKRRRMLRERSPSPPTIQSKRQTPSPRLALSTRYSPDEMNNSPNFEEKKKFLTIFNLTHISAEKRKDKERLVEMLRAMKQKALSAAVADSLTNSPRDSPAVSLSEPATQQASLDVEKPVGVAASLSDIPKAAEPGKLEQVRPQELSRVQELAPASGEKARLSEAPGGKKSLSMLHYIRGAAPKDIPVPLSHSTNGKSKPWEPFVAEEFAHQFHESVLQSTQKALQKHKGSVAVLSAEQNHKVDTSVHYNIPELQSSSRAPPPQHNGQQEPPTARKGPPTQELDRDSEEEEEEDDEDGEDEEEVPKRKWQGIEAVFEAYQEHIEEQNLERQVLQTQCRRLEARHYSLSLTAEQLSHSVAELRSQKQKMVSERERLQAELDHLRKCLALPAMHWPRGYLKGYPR
Sequence of UniProt Q92664 (Q92664 whole entry, looked up): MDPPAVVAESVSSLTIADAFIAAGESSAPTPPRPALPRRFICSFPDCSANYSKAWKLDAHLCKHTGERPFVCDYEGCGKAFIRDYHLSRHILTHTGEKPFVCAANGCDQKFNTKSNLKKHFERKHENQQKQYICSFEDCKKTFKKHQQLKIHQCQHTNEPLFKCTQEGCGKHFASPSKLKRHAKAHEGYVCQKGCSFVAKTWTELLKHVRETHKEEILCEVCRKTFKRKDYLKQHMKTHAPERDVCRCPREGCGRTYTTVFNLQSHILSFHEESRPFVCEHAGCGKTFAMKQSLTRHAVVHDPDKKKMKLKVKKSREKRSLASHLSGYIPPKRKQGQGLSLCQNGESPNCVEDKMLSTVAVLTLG
Sequence of UniProt P50213 (P50213 whole entry, looked up): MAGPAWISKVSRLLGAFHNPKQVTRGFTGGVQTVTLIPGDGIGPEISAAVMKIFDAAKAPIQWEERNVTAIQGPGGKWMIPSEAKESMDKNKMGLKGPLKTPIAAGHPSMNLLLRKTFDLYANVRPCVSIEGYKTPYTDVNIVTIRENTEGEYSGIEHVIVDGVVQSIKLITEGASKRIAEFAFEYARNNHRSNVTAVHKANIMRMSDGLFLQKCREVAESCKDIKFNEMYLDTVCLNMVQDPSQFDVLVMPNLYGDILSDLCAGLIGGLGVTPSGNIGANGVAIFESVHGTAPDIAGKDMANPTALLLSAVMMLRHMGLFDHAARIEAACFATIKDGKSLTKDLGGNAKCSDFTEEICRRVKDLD
Sequence of UniProt Q53FT3 (Q53FT3 whole entry, looked up): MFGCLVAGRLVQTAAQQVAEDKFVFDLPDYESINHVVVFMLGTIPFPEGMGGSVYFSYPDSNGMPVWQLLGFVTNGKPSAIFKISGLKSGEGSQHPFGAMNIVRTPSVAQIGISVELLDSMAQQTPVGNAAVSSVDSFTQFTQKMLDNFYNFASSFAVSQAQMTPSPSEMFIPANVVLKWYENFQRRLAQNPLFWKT
Sequence of UniProt Q8IVP5 (Q8IVP5 whole entry, looked up): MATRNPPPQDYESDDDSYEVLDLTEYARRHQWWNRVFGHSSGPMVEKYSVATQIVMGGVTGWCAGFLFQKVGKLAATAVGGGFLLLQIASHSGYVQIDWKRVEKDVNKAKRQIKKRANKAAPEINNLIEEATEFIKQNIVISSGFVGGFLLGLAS

| Target | log2 fold change (IRAK-1-4 Inhibitor I) | log2 fold change (ibrutinib) | log2 fold change [1] | log2 fold change (ralimetinib) | log2 fold change [2] | log2 fold change [3] | log2 fold change [4] | log2 fold change (pinometostat) | log2 fold change [5] | log2 fold change [6] | log2 fold change [7] | log2 fold change [8] | log2 fold change [9] | log2 fold change [10] | log2 fold change (Nexturastat A) | log2 fold change (vemurafenib) | log2 fold change [11] | log2 fold change [12] | log2 fold change (givinostat) | log2 fold change (barasertib) |
| --- | --- | --- | --- | --- | --- | --- | --- | --- | --- | --- | --- | --- | --- | --- | --- | --- | --- | --- | --- | --- |
| HIKESHI (UniProt Q53FT3) | 0.013 | -0.041 | 0.023 | -0.305 (active) | -0.045 | -0.007 | -0.194 | 0.062 | -0.043 | 0.061 | -0.138 | -0.051 | 0.003 | -0.011 | -0.037 | 0.027 | 0.003 | -0.033 | -0.008 | 0.011 |
| GNAI3 (UniProt P08754) | -0.007 | 0.083 | 0.027 | 0.066 | 0.083 | 0.006 | -0.03 | 0.024 | 0.02 | 0.038 | 0.125 | -0.012 | -0.07 | -0.021 | 0.072 | 0.037 | -0.025 | 0.069 | -0.263 (active) | 0 |
| HMGB3 (UniProt O15347) | 0.071 | 0.038 | 0.083 | 0.163 | -0.007 | 0.068 | 0.001 | -0.019 | -0.003 | 0.016 | -0.012 | 0 | 0.006 | 0.011 | -0.014 | -0.083 | 0.011 | 0.202 | -0.016 | -0.008 |
| GAB2 (UniProt Q9UQC2) | -0.097 | – | -0.573 | 0.059 | -0.242 | -0.616 | 0.094 | 0.081 | – | 0.004 | -0.053 | -0.21 | 0.022 | 0.077 | 0.075 | -0.071 | -0.349 | 0.099 | 0.101 | – |
| IDH3A isoform 2 (UniProt P50213) | 0.196 | 0.008 | -0.004 | – | – | 0.153 | – | 0.011 | -0.033 | 0.059 | – | – | – | -0.083 | – | – | – | – | 0.175 | -0.012 |
| FAT2 (UniProt Q9NYQ8) | 0.103 | 0.107 | – | 0.182 | -0.149 | -0.002 | 0.225 | 0.051 | – | 0.132 | – | -0.035 | -0.113 | -0.114 | 0.456 | -0.002 | 0.009 | -0.333 | 0.119 | 0.069 |
| GPS2 (UniProt Q13227) | -0.013 | -0.006 | – | -0.19 | -0.052 | 0.027 | -0.069 | 0.019 | 0.006 | -0.135 | -0.13 | -0.04 | -0.17 | -0.013 | -0.316 (active) | 0.019 | -0.01 | 0.026 | -0.145 | -0.008 |
| H3-3A (UniProt P84243) | – | -0.016 | – | – | – | -0.07 | – | – | -0.004 | 0.656 (active) | -0.205 | – | 0.078 | – | – | 0.149 | 0.102 | 0.118 | 0.267 | 0.101 |
| FRA10AC1 isoform 3 (UniProt Q70Z53) | 0.005 | -0.014 | 0.024 | – | -0.024 | 0.169 | – | 0.001 | -0.03 | -0.201 | -0.068 | – | 0.04 | 0.041 | -0.096 | 0.104 | 0.001 | -0.001 | 0.052 | -0.002 |
| HDAC10 (UniProt Q969S8) | – | -0.01 | 0.137 | 0.006 | – | -0.124 | -0.026 | – | 0.037 | -0.287 | – | 0.027 | -0.001 | – | – | 0.231 | 0.046 | 0.056 | 0.153 | -0.117 |
| HNRNPUL1 (UniProt M0R247) | 0.041 | – | -0.259 | – | – | 0.121 | – | -0.025 | 0.031 | 0.008 | -0.059 | – | -0.148 | -0.075 | – | – | -0.15 | – | 0.001 | – |
| GINS2 (UniProt Q9Y248) | 0 | -0.033 | – | 0.024 | -0.02 | -0.081 | -0.042 | -0.067 | -0.057 | 0.113 | 0.136 | -0.168 | 0.099 | 0.147 | 0.174 | 0.102 | 0.029 | 0.021 | -0.038 | 0.053 |
| HEATR3 (UniProt Q7Z4Q2) | -0.08 | 0.006 | – | 0.07 | -0.125 | -0.319 (active) | -0.137 | -0.032 | 0.216 | -0.196 | 0.004 | 0.116 | 0.034 | 0.047 | 0.016 | 0.007 | 0.082 | -0.067 | 0.069 | 0.144 |
| FUNDC1 (UniProt Q8IVP5) | – | -0.023 | – | – | – | – | – | – | – | – | 0.007 | – | 0.118 | – | – | – | -0.013 | -0.285 | – | 0.052 |
| FIZ1 (UniProt Q96SL8) | -0.14 | – | – | – | 0.017 | – | – | 0.123 | 0.121 | – | -0.164 | – | – | -0.047 | 0.102 | 0.13 | – | -0.022 | – | – |
| GNL3 (UniProt Q9BVP2) | – | 0.047 | 0.012 | – | -0.007 | – | – | – | 0.029 | 0.066 | 0.002 | – | – | – | 0.491 (active) | -0.12 | – | -0.307 | – | 0.079 |
| GREB1 (UniProt Q4ZG55) | 0.04 | – | 0.037 | – | -0.032 | 0.26 | – | -0.095 | – | 0.066 | -0.003 | – | – | -0.338 | 0.755 (active) | 0.047 | – | – | 0.294 | – |
| HBZ, A0A494C057 | – | 0.284 | – | – | – | -0.054 | – | – | -0.145 | – | – | – | – | – | – | – | – | 0.051 | 0.109 | 0.013 |
| GTF3A (UniProt Q92664) | 0.034 | -0.013 | 0.065 | – | -0.084 | -0.036 | – | 0.004 | 0.249 | 0.107 | 0.074 | – | 0.09 | 0.125 | -0.054 | -0.075 | 0.078 | -0.035 | -0.048 | -0.053 |
| HAUS4 (UniProt Q9H6D7) | – | 0.103 | -0.107 | 0.112 | 0.246 | -0.51 (active) | 0.139 | – | 0.095 | 0.048 | -0.143 | 0.003 | 0.084 | – | -0.061 | -0.049 | 0.012 | -0.269 | 0.08 | -0.16 |
| GSE1 (UniProt Q14687) | – | 0.057 | – | -0.065 | – | – | 0.003 | – | 0.044 | – | – | 0.071 | – | – | – | -0.13 | – | – | – | 0.232 |
| FCHO1 (UniProt O14526) | -0.114 | – | -0.593 (active) | -0.081 | -0.073 | 0.045 | 0.191 | 0.05 | 0.094 | -0.011 | 0.103 | -0.023 | 0.004 | -0.016 | 0.053 | 0.254 | 0.037 | -0.003 | 0.073 | – |
